This passage reports Potency results from PubChem BioAssay (NCATS).

Inconclusive results are not listed. Where a call stands in place of a potency, no number is given. Active and inactive are the calls of the source. Calls come from the whole dose curve; as a rule, active = well fitted curve in the direction sought with a large enough effect; inconclusive = small, poorly fitted or top-dose-only effect, or another doubt; inactive = no such curve, though single readings can be large; an effect the other way counts as inactive or inconclusive.

Assay [1] addresses Aldehyde dehydrogenase, mitochondrial (Homo sapiens) (UniProt P05091). In words: qHTS for Inhibitors of the Aldehyde Dehydrogenase Family (ALDH2) Primary screen (AID 2061308). Note: nearly all actives have a fitted effect of over 55% in size. For orientation: qHTS replaces the single test concentration by a dilution series.
In assay [2] the target is Retinaldehyde dehydrogenase 3 (Homo sapiens) (UniProt P47895). Kind of assay: qHTS for Inhibitors of the Aldehyde Dehydrogenase Family (ALDH1A3) Primary screen (AID 2061315).

For the compound `O=C(Cc1nc2ccc(Cl)cc2[nH]1)Nc1ccc(S(=O)(=O)Nc2nccs2)cc1`, the Potency entry in assay [1] and in assay [2] was “inactive” throughout.
As to `CCCC1CCC(C(=O)Nc2ccc(S(=O)(=O)Nc3nccs3)cc2)CC1` (stereo not drawn), the Potency entry in assay [1] and in assay [2] was “inactive” each time.
As for `Cc1ccc(C2N=C(Nc3nc4ccccc4o3)NC3=C2C(=O)CCC3)s1` (stereo not drawn), the Potency result in assay [1] and in assay [2] was “inactive” each time.
With `Fc1ccc(Nc2nc(-c3ccnc(N4CCCCC4)c3)nc3ccccc23)cc1F`, the Potency entry in assay [1] and in assay [2] was “inactive” each time.
Consider `COc1cccc(CNc2ccc(S(=O)(=O)Nc3ccc(N4CCNCC4)cc3)cc2)c1O`, for which the Potency result in assay [1] and in assay [2] was “inactive” throughout.
For `COc1ccc(C2Nc3ccccc3C(=O)N2Cc2ccccc2)cc1COc1c(C)cc(NC(C)=O)cc1C` (stereo not drawn), the Potency result in assay [1] and in assay [2] was “inactive” throughout.
With `Cc1cc(C)nc(NC(=S)N2CCN(c3cnc4nccn4c3)CC2)c1`, the Potency entry in assay [1] and in assay [2] was “inactive” in each case.
Turning to `COc1ccc(OC2=NS(=O)(=O)c3ccccc32)cc1`, the Potency result in assay [1] and in assay [2] was “inactive” each time.
`Cc1ccc(S(=O)(=O)Nc2cnccc2C(=O)NCc2ccccc2)cc1`: the Potency entry in assay [1] and in assay [2] was “inactive” throughout.
On to `CN(C)CC(=O)NC1CCCc2c1cnn2-c1ccc(F)cc1F` (stereo not drawn), for which the Potency entry in assay [1] and in assay [2] was “inactive” throughout.
On to `Cc1nc(-c2ccc([S+](=O)([O-])N3CCN([S+](=O)([O-])c4c(F)cccc4F)CC3)s2)cs1`, for which the Potency result in assay [1] and in assay [2] was “inactive” in each case.
For `CN(C(=O)c1cn2c(-c3ccc(C(F)(F)F)cc3)cnc2cn1)c1ccc(C#N)cc1`, the Potency result in assay [1] and in assay [2] was “inactive” throughout.
As to `O=[S+]([O-])(c1ccc2c(c1)OCCO2)N1CCN([S+](=O)([O-])c2c(F)cc(O)cc2F)CC1`, the Potency result in assay [1] and in assay [2] was “inactive” each time.
Take `O=C(/C=C/c1cccc(Cl)c1)Nc1cccc([S+](=O)([O-])Nc2ccccc2F)c1`: the Potency entry in assay [1] and in assay [2] was “inactive” in each case.
